Results reported in PubChem BioAssay AID540333 (Southern Research Specialized Biocontainment Screening …, 2011).
The campaign covered roughly 10,000 compounds. About 320 (3.2%) were called active. No stated cut-off is given here; in the data, active means CPE inhibition mostly above about 9.1% (no sharp cut-off); inactive means mostly below about 7.2%. For the sample, actives were picked, then their nearest neighbours and some compounds at random.

Assay: antivirals protecting cells from dengue CPE – CPE readout, HTS (AID 540333)
Conditions: Dengue virus CPE inhibition in host cells, at 20 µM; hits give high values

SMILES	CPE inhibition
COCCCNCCCCOc1ccc(Br)cc1C	inactive
COc1ccccc1CNC(=O)C(Cc1c[nH]c2ccccc12)NC(=O)OCc1ccccc1 (stereo not drawn)	6.32% (inactive)
O=C1CCCc2c1cc(-c1ccccc1)n2-c1ccc(O)cc1	1.72% (inactive)
Cc1ccc(C(=O)NN2C(=O)C3C4c5ccccc5C(c5ccccc54)C3C2=O)cc1 (stereo not drawn)	1.93% (inactive)
CC(=O)N1N=C(c2ccccc2)CC1c1cn(Cc2ccccc2)c2ccccc12 (stereo not drawn)	6.58% (inactive)
COc1ccc(N=C2SC(CC(=O)Nc3ccccc3OC)C(=O)N2Cc2ccco2)cc1 (stereo not drawn)	1.94% (inactive)
CCCCNC(=O)c1onc(CSc2cccc(OC)c2)c1C(=O)NCCCC	20.1% (active)
COc1ccc(N(CC(=O)Nc2cccc([N+](=O)[O-])c2C)S(C)(=O)=O)cc1OC	inactive
O=C(COC(=O)CNS(=O)(=O)c1ccc2ccccc2c1)Nc1ccccc1Sc1ccccc1	inactive
CCOC(=O)C1C(C(=O)OCC)C1(c1ccccc1)c1ccccc1 (stereo not drawn)	0.545% (inactive)
O=C([O-])c1ccc(-[n+]2c(-c3ccccc3)cc(-c3ccccc3)cc2-c2ccccc2)cc1	10.2% (active)
COc1cc(NC(=O)CN2C(=O)C(c3ccccc3)=NC23CCCCCC3)cc(OC)c1	14% (active)
Cc1cc(C(=O)N/N=C/c2cc(Cl)cc([N+](=O)[O-])c2O)c2ccccc2n1	0.08% (inactive)
CCCCNc1c(-c2ccc(-c3cccc(Cl)c3)cc2)nc2ccc(Cl)cn12	9.97% (active)
O=C(N/N=C/c1cc(Cl)cc([N+](=O)[O-])c1O)NC12CC3CC(CC(C3)C1)C2	15.6% (active)
Cc1ccc(NC(=O)c2cc3c(s2)CCCC3)cc1S(=O)(=O)Nc1ccccc1Cl	1.93% (inactive)
CN(C)c1cccc2c1C(=O)c1ccccc1C2=O	inactive
COc1ccccc1NC(=O)C1=C(C)NC2=C(C(=O)CC(c3ccc(OC)c(OC)c3)C2)C1c1coc2ccccc2c1=O (stereo not drawn)	5.03% (inactive)
COc1ccc(C(=O)N(CC2CCCO2)C(C(=O)NCCC(C)C)c2ccc(C)cc2)cc1OC (stereo not drawn)	inactive
COC(=O)c1ccccc1NC(=O)C1CCCO1 (stereo not drawn)	3.31% (inactive)
COC(=O)[C@@]12CCCCN1[C@H](c1ccc(-c3ccccc3)cc1)[C@H]1C(=O)N(C)C(=O)[C@H]12	3.82% (inactive)

SMILES	CPE inhibition
Cc1ccc2nc(-c3cccc(NS(C)(=O)=O)c3)cc(-c3ccccc3)c2c1	24.6% (active)
S=C1NCCOCCNC(=S)NCCOCCOCCOCCN1	inactive
COCc1nnc(NC(=O)c2cc(OC)c(OC)cc2[N+](=O)[O-])s1	0.875% (inactive)
COc1cccc(NC(=O)CN2C(=O)C(c3ccc(C)cc3)=NC23CCCCCC3)c1	3.59% (inactive)
COc1ccc(NCc2ccc([N+](=O)[O-])s2)cc1	16.8% (active)
COc1ccc(NC(=O)CCC(=O)c2cccs2)cc1S(=O)(=O)Nc1ccc(Cl)cc1	0.325% (inactive)
COc1ccc(NC(=S)N2CCN(C(c3ccccc3)c3ccccc3)CC2)cc1OC	2.59% (inactive)
Cc1ccc(-n2nnnc2SC(C(=O)c2c[nH]c3ccccc23)c2ccccc2)cc1 (stereo not drawn)	inactive
CCSc1nnc(CNC(=O)C23CC4CC(CC(C4)C2)C3)n1Cc1ccccc1	0.79% (inactive)
CCOC(=O)[C@H]1[C@H]2COc3ccccc3[C@@H]2N2C(=O)c3cc(Cl)ccc3NC(=O)[C@@]12C	4.61% (inactive)
O=C(Nc1cccc(-c2cn3ccccc3n2)c1)c1cccs1	0.18% (inactive)
O=C(Nc1ccn(-c2ccccc2)n1)c1ccc(Cl)cc1	0.155% (inactive)
CCCCn1[nH]c(-c2ccccc2)cc1=O	inactive
CCCCNc1c(-c2cccc(-c3ccc(OC)cc3)c2)nc2cc(C)ccn12	inactive
COc1cccc(-c2ncc3ccccc3c2CO)c1	inactive
Cc1cc(=O)[nH]c(N/N=C/c2ccc(Br)s2)n1	inactive
CCc1ccc(OCC(=O)NC(NC(=S)Nc2ccccc2OC)C(Cl)(Cl)Cl)cc1 (stereo not drawn)	12.2% (active)
CCOC(=O)C(=NC1CCCCC1)NNc1cccc(C(F)(F)F)c1	5.4% (inactive)
Cc1cc(C)c2c(c1)cc(C)c1nnc(SCC(=O)Nc3ccccc3N3CCOCC3)n12	inactive
O=C1CSC(=S)N1N=C1CCCCCC1	inactive
CCOC(=O)CC1C(=O)NCCN1C(=S)Nc1ccccc1 (stereo not drawn)	0.585% (inactive)

SMILES	CPE inhibition
CCc1nnc(N/N=C/c2cccs2)n1N	2.18% (inactive)
CCOC(=O)[C@@H]1[C@H]2COc3ccc(Br)cc3[C@@H]2N2C(=O)N(c3ccc(OC)cc3)C(=O)[C@]12C	1.7% (inactive)
Cc1ccc(-c2nc(N)sc2CC(=O)OCC(=O)NCC2CCCO2)cc1 (stereo not drawn)	inactive
O=C(O)CSC(=S)N1CCCCC1	0.795% (inactive)
Cc1ccc(NC(=O)OCCN2CCN(S(=O)(=O)c3ccc(C)cc3)CCC2=O)cc1	0.55% (inactive)
CC1C=CCC2C(=O)N(c3ccc(Cl)cc3O)C(=O)C12 (stereo not drawn)	28.6% (active)
O=C(COc1cccc2c1CCN(Cc1ccccc1)C2=O)NCc1ccco1	inactive
CC1CCC(=O)N(CCSc2ccccc2)CC1 (stereo not drawn)	0.29% (inactive)
C/C(=N\NC(=S)NCCc1ccccc1)c1ccc(Cl)cc1	1.61% (inactive)
CC1=CN2C(=N)/C(=C/c3ccc(Sc4ccc(C)cc4)o3)C(=O)N=C2S1	9.52% (inactive)
COc1ccccc1NCc1ccc([N+](=O)[O-])s1	inactive
CC(=O)Nc1ccccc1C(=O)C(=O)Nc1cccc(C(=O)NCc2ccccc2)c1	inactive
S=C(Nc1ccc(Br)cc1)NC1CCCCC1	4.99% (inactive)
CC1(C(=O)NCCc2c[nH]c3ccccc23)C=CCN1C(=O)c1ccccc1 (stereo not drawn)	1.21% (inactive)
O=C(Nc1ccc(-c2nc3ccccc3[nH]2)cc1)c1ccccc1NS(=O)(=O)c1ccc(F)cc1	0.325% (inactive)
COc1cc(C(=O)NCC(c2cccs2)N(C)C)cc(Cl)c1OC(C)C (stereo not drawn)	0.015% (inactive)
C=CCc1ccc(OCCOc2cccc3cccnc23)c(OC)c1	1.16% (inactive)
CCC(=O)NC(Nc1nc(C)cs1)(C(=O)OC)C(F)(F)F (stereo not drawn)	0.32% (inactive)
CCCCC[C@H]1CN(CCCC)C(=O)[C@@H]1CC(=O)NCc1ccccc1	3.67% (inactive)
CC(=O)Nc1ccc(OCC(=O)NCCc2ccc(Cl)cc2)cc1	inactive
O=C(Nc1ccc(F)cc1)C(c1ccccc1)N1CCN(S(=O)(=O)c2ccc3ccccc3c2)CC1 (stereo not drawn)	2% (inactive)

SMILES	CPE inhibition
O=C1c2cccc(OCc3ccc(F)cc3)c2CCN1Cc1ccc(F)cc1	7.61% (inactive)
N#Cc1ccsc1NC(=O)CN1CCN(c2ccccc2O)CC1	inactive
CCCCCC(=O)Nc1nc(C)c(-c2csc(Nc3cc(Cl)ccc3C)n2)s1	inactive
O=C(Nc1nc2ccc3ccccc3c2s1)c1ccc(N2CCCCC2)c([N+](=O)[O-])c1	13.2% (active)
O=C(Oc1ccccc1C(=O)Nc1ccccc1)c1ccccc1Br	1.84% (inactive)
CC(C)(C)[C@H]1C=C(C(=O)Nc2ccccc2)O[C@@H](OCCCCO)C1	inactive
CCN1C(=O)[C@H]2[C@@H](c3ccc(C)cc3)N3C(=O)N(c4ccccc4)C(=O)[C@@]3(CC)[C@H]2C1=O	inactive
Cc1ccc(N=Cc2cc3c(cc2O)OC(N)=C(C#N)C3c2ccccc2)cc1 (stereo not drawn)	23.4% (active)
Cc1cc(C(=O)OC(C(=O)Nc2ccc(C)c(Cl)c2)c2ccccc2)c(C)o1 (stereo not drawn)	14.6% (active)
Cn1c2ccccc2c(=O)c2c(=O)n(C3CCCCC3)c(-c3ccco3)nc21	10.4% (inactive)
CC(C)C(=O)NC(=S)Nc1nnn(C)n1	inactive
Cc1ccc(S(=O)(=O)N2CCCCCC2)cc1[N+](=O)[O-]	inactive
CN(C)S(=O)(=O)c1cccc(NC(=O)CSc2nc3ccccc3n2-c2ccccc2)c1	6.67% (inactive)
O=C1CN(C(=O)CSc2nnc3ccccn23)c2ccccc2N1	0.845% (inactive)
Cc1ccccc1NC(=O)CSc1nc(N)c2c3c(sc2n1)CSC(C)(C)C3	15.7% (active)
COC(=O)c1ccccc1NC(=S)N(Cc1ccc2c(c1)OCO2)Cc1cc2cc(C)ccc2[nH]c1=O	21.6% (active)
Cn1c2ccccc2c(=O)c2c(=O)n(C3CCCCCC3)c(C3CCCCC3)nc21	inactive
CCn1c(-c2c(Cl)c(C)nn2C)n[nH]c1=S	inactive
CC(C)CC(COCc1ccc(Cl)cc1)N1CCN(C(=O)c2ccc(C(F)(F)F)cc2)CCC1=O (stereo not drawn)	12.7% (active)
CC1CCN(C(=O)CCc2ccc(Oc3cc([N+](=O)[O-])cc([N+](=O)[O-])c3)cc2)CC1	6.92% (inactive)
